Reference: PubChem BioAssay AID720553 (National Center for Advancing Translational Sciences (NCATS), 2013)
Among all 340,000 compounds or so, about 3,300 (0.97%) were called active. The full list was thinned out, with actives kept by preference. Unmarked numbers belong to inactive results.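 Rule for the calls: active = maximum activity change below -70%; inconclusive = maximum activity change from -70% to -50%; inactive = maximum activity change above -50%.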

These compounds were tested on Potassium voltage-gated channel subfamily H member 2, brain isoform KCNH2 3.1 (human) (assay: qHTS for Inhibitors of KCHN2 3.1: Mutant qHTS). Settings: U2OS KCNH2 3.1, thallium flux FluxOr; active compounds read low.
Outline: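 We transduce U2OS cells with the mutant 3.1 virus, culture them overnight, load FluxOr with Red40 quencher for 45 min, then add stimulation buffer and read kinetically for 2 min to derive a normalized rate constant.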
% is set by controls: 0 for no effect and ±100 for the full control effect.

SMILES	activity change
S=C1SCN(CCN2CCOCC2)CN1Cc1ccccc1	-10.5%
CSc1ncc(C(=O)NCCCc2ccccc2)c(C)n1	17.9%
Cc1cc(OCC(=O)Nc2nccs2)c2c(C)c(C)c(=O)oc2c1	-8.76%
Cc1ccc(C(CNC(=O)Nc2ccccc2)N2CCN(C)CC2)cc1 (centres undefined)	-194% (active)
Cc1c(CN2CCC(n3nccc3NC(=O)CCc3ccccc3)CC2)cnn1C	6.8%
O=C(O)c1ccccc1Cc1ccc(F)c2ccccc12	1.01%
C[C@@H]1CN([C@H](C)CO)S(=O)(=O)c2ccc(C#CC3CCCCC3)cc2O[C@H]1CN(C)C(=O)Cc1ccncc1	-2.79%
CCCCCCNC(=O)O[C@H]1CN(C(=O)OC(C)C)N(C(=O)OC(C)C)[C@@H]2CN(S(=O)(=O)c3ccc(C)cc3)C[C@]12O	0.662%
O=C(Nc1ccc2c(c1)nc1n2CCCCC1)c1cc(S(=O)(=O)N2CCOCC2)ccc1Cl	-83.4% (active)
CSc1ncc(C(=O)Nc2ccc(C)cc2C)c(C)n1	-183% (active)
Cc1onc(-c2ccccc2)c1-c1nnc(COC(=O)c2ccc(N(C)C)cc2)o1	-2.8%
CCOc1ccc(NS(=O)(=O)c2ccc(C(=O)NCC3CCCO3)cc2)cc1 (centres undefined)	3.29%
CC1(C2CC2)NC(=O)N(CC(=O)N2CCN(c3ccccc3F)CC2)C1=O (centres undefined)	3.05%
C[C@@H]1CCCCO[C@H](CN(C)Cc2ccccc2)[C@@H](C)CN([C@H](C)CO)C(=O)c2cc(NS(=O)(=O)c3ccc(Cl)cc3)ccc2O1	-12%
COc1ccc(OC)c(C(=O)NC2CCCc3c2cnn3-c2cc(C)cc(C)c2)c1 (centres undefined)	-6.38%
COCCn1c(SCC(=O)Nc2ccc(F)cc2F)nc2c(c1=O)SCC2	-5.38%
COc1cccc(OC)c1C(=O)N1CCN(Cc2ccccc2F)CC1	-6.56%
COc1ccccc1OCCNC(=O)c1cc([N+](=O)[O-])cc([N+](=O)[O-])c1	-8.81%
Cc1ccc2sc(N(CCN(C)C)C(=O)/C=C/c3cccs3)nc2c1C	-90.5% (active)
CC1CN(C(=O)CCC(=O)NC2CCN(Cc3ccccc3)CC2)c2ccccc2O1 (centres undefined)	-0.725%
Cc1ccc(S(=O)(=O)N2C[C@]3(O)C[C@@H]4C(=O)N(c5ccccc5)C(=O)[C@@H]4C[C@]3(OC(=O)NC3CC3)C2)cc1	-5.83%
COc1ccc(-c2nc(N)ncc2-c2ccc(Cl)cc2)c(O)c1	-191% (active)
C=CCOc1ccccc1CNn1c(C)n[nH]c1=S	3.24%

SMILES	activity change
O=S(=O)(c1cccs1)N1CCN(CCOc2ccccc2)CC1	-99.6% (active)
Cc1ccc([C@H]2N[C@]3(CCCN(Cc4ccccc4)C3=O)[C@H]3C(=O)N(Cc4ccccc4)C(=O)[C@@H]23)cc1	4.9%
Cc1ccc(-c2nc3ccc(Cl)cn3c2Cc2ccccc2)cc1	-5.74%
CCCCCCN1C[C@@H](O)[C@H](n2cc(COC(=O)c3ccccc3)nn2)C[C@@H]1c1ccc(Cl)cc1	-8%
CC(=O)Nc1ccc(C=Cc2ccc([N+](=O)[O-])cc2)cc1	-16.2%
Cc1ccc(S(=O)(=O)N2CCOCC2)cc1NC(=O)CSc1nnc(N)s1	1.46%
CN1OC[C@@H]2CN[C@H](c3ccc(-c4ccccc4)cc3)C[C@@H]21	-8.66%
COc1ccccc1C(=O)Nc1ccnn1C1CCN(Cc2cnn(C)c2)CC1	-32.4%
CC1(C)Cc2cccc(OCC(N)=O)c2O1	-6.48%
Cc1cc(N/N=C/c2ccccc2F)c2ccccc2n1	-142% (active)
Cc1nnc(SC(C)C(=O)c2c[nH]c3ccccc23)n1C1CC1 (centres undefined)	-8.46%
Cc1ccc(CCNC(=O)CN2C(=O)CSc3ccc(S(=O)(=O)N4CCOCC4)cc32)cc1	4.19%
COc1ccc(CCNC(=O)COC(=O)Cc2ccccc2F)cc1	8.82%
Cc1ccc(NC(=O)Cn2sc3ccccc3c2=O)cc1	8.97%
COc1ccc(C(=O)NCC2CCCO2)cc1S(=O)(=O)NCc1ccc(Cl)cc1 (centres undefined)	-6.01%
COc1ccc(C2=NS(=O)(=O)N(C)C(C(=O)NC(C)c3ccccc3)=C2)cc1 (centres undefined)	-85% (active)
COc1ccc(CN2CN(C3CCCC3)CSC2=S)cc1	-9.2%
CCOC(=O)c1[nH]ncc1CN1CCCC(C(=O)c2ccc(OC)cc2C)C1 (centres undefined)	-6.21%
Cc1cc(C)n(S(=O)(=O)c2cccc([N+](=O)[O-])c2)n1	8.67%
O=C(Nc1ccncc1)c1ccccc1[N+](=O)[O-]	8.15%
Cc1ccc(OCC(=O)Nc2ccccc2C(=O)NC2CC2)cc1	21%
O=C(Nc1ccc(Cl)cn1)c1ccccc1-c1ccccc1	-14.9%
CCn1c(SCC(=O)N2CCCC2=O)nc2ccccc21	9.56%

SMILES	activity change
Cc1cccc(N(CC(=O)N2CCCC2)S(C)(=O)=O)c1C	-8.33%
COc1cccc(/C=C2\SC(=S)N(CCCC(=O)N3CCOCC3)C2=O)c1	-1.71%
Cc1noc(/C=C/c2ccco2)c1S(=O)(=O)N1CCC(C(=O)Nc2ccc(Cl)cn2)CC1	-73.5% (active)
CC(=O)Nc1ccc(C=CC(=O)c2ccc([N+](=O)[O-])cc2)cc1	-4.78%
COc1ccc(Nc2nc(-c3ccccc3)cs2)cc1	-83.5% (active)
CC1(c2cccc(N)c2)OCCO1	-12.6%
CCN(CC)CCNC(=O)c1ccc(NC(=O)c2cc(-c3ccncc3)nc3ccccc23)cc1	4.76%
CCc1nc2c(=O)[nH]cnc2o1	2.34%
COCC(=O)N(C)C[C@H]1Oc2cc(Br)ccc2S(=O)(=O)N([C@H](C)CO)C[C@H]1C	-6.83%
O=C(NCCS(=O)(=O)N1CCN(c2ccccc2)CC1)c1cc(=O)c2ccccc2o1	5.39%
C#CCOCCOCCOCCNc1nc(N2CCN(C(=O)[C@H](Cc3ccc(O)cc3)n3cc(C(N)CC(C)C)nn3)CC2)nc(N2CCN(C(=O)[C@H](CCC(=O)O)n3cc(C(N)[C@H](C)CC)nn3)CC2)n1 (some centres undefined)	-84.4% (active)
C[C@H](CO)N1C[C@H](C)[C@@H](CN(C)Cc2ccc3c(c2)OCO3)OCc2cnnn2CCCC1=O	-0.449%
COc1cc(C(=O)N2CCN(C/C=C/c3ccccc3)CC2)cc(OC)c1C	-2.35%
CCc1cc(C(N)=O)c(NC(=O)c2ccc(OC)cc2)s1	3.81%
CCN(CC)C(=O)C1=C(C)N(Cc2ccc(OC)cc2)C(=O)C(CC(=O)NCc2ccco2)C1 (centres undefined)	22.6%
C/C(COc1ccccc1)=N\NC(=O)c1nnn(-c2nonc2N)c1-c1ccc(C)cc1	1.24%
CCOC(=O)c1c(S(=O)(=O)Nc2cccc(Cl)c2)c(C)n(C)c1C	-89.7% (active)
COc1cc(NC(=O)c2[nH]cnc2C(N)=O)cc(C(=O)Nc2cccc(C(F)(F)F)c2)c1	-24.6%
CC(Oc1ccc(Cl)cc1)C(=O)Nc1ncccn1 (centres undefined)	5.84%
COc1ccc(NC(=O)CN(C)C(=O)c2cc(C)oc2C)cc1	-19.2%
O=S(=O)(c1cccs1)N1CCc2ccccc2C1	6.27%
O[C@H]1C[C@H](c2ccc(Cl)cc2)N(Cc2cccs2)C[C@@H]1n1cc(C2CC2)nn1	8.43%
Cc1ccc(S(=O)(=O)N2C[C@@H](C)[C@]3(C2)[C@H](O)[C@H](OC(=O)NCc2ccccc2)C[C@H]2C(=O)N(c4ccccc4)C(=O)[C@H]23)cc1	5.25%

SMILES	activity change
COc1ccc(C(=O)NC2CC2)cc1OC1CCN(C/C=C/c2ccccc2)CC1	-96.9% (active)
CSc1ncccc1C(=O)N1CCCC(Nc2ccc(F)c(F)c2)C1 (centres undefined)	-0.997%
CC(C)(C)OC(=O)CNC(=O)c1[nH]cnc1C(=O)N[C@@H](Cc1ccccc1)C(=O)OCc1ccccc1	-2.87%
CC1=C(C(=O)OCC2CCCCC2)C(c2ccc(F)cc2)NC(=O)N1 (centres undefined)	-100% (active)
CN(C)C1=NC[C@H](Cc2ccccc2)N1CCc1ccc(F)cc1	-104% (active)
CCN(CC)CCN(C(=O)c1ccc2c(c1)CCCC2)c1nc2c(OC)cccc2s1	-48.3%
OCCC1CN(Cc2ccc(Oc3ncccn3)cc2)CCN1CCc1ccccc1 (centres undefined)	-3.13%
COc1ccc(NC(=O)c2sc3nc(C)nc(N4CCN(c5ccccn5)CC4)c3c2C)c(OC)c1	-30.8%
COc1cccc(-c2noc(C3CCCN(C(=O)c4ccc(F)cc4)C3)n2)c1 (centres undefined)	16.8%
CCN(CC)C(=O)C1=C(C)N(Cc2ccc(OC)cc2)C(=O)C(CC(=O)NCCCCc2ccccc2)C1 (centres undefined)	-3.76%
CC(C)c1c(C(=O)N/N=C/c2ccc(-c3ccccc3)cc2)nnn1-c1nonc1N	-1.92%
Cc1cc(Br)ccc1NC(=O)c1sc2ncn(CC(=O)N3CCN(c4ccccn4)CC3)c(=O)c2c1C	-4.47%
CN(C)/C=C(/C(=O)c1ccc(Cl)cc1)S(=O)(=O)c1ccccc1	3.05%
COc1ccc(CCNC(=O)COC(=O)C2CCCCC2)cc1	8.75%
Cc1ccc(NC(=O)CN(C)C(=O)c2cccc(S(=O)(=O)N3CCCC3)c2)cc1	4.37%
COc1ccccc1NC(=O)C(CC(=O)O)Cc1cc(C)cc(C)c1 (centres undefined)	12.9%
Cc1ccccc1C(=O)Nc1cccc(-c2nnc(SCC(=O)O)n2C)c1	-82.3% (active)
Cc1cccc(N2C(=O)N3[C@H](c4ccc(F)cc4)[C@@H]4C(=O)N(C5CCCCC5)C(=O)[C@@H]4[C@]3(Cc3ccccc3)C2=O)c1	-81.5% (active)
COc1cccc(NC(=S)N(CCc2c(C)[nH]c3ccccc23)Cc2ccco2)c1	-11%
Cc1ccc(C(=O)NNC(=O)c2cc3cc4ccccc4nc3s2)cc1	-14.6%
